From PubChem BioAssay (Tox21) come the findings set out here.

Unmarked numbers belong to inactive results. Records with an inconclusive call do not appear. Active and inactive are the calls of the source. Unless noted, calls come from the whole dose curve; as a rule, active = well fitted curve in the direction sought with a large enough effect in the repeat runs; inconclusive = weak or mixed curves; inactive = no such curve, though single readings can be large; an effect the other way counts as inactive or inconclusive.

A short description of test [1]: qHTS assay for small molecules that induce genotoxicity in human embryonic kidney cells expressing luciferase-tagged ATAD5 (AID 651632). Note: nearly all actives have a fitted effect of over 15% in size. In outline: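 HEK293T cells carrying a luciferase reporter tagged to ATAD5 were exposed to compound or DMSO vehicle for 16 hr at 37C, 5% CO2. Amplite was added, and after 30 min at room temperature luciferase activity was read as a marker of ATAD5 induction.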
A general note: Quantitative high-throughput screening tests each substance at several concentrations.

The nature of test [2]: qHTS assay for small molecule agonists of the p53 signaling pathway - cell viability (AID 651633; calls by dose curve; note: series mostly up to about 83 µM; nearly all actives have a fitted effect of over 30% in size). In outline: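 p53RE-bla cells, seeded at 4,000 per well and rested 5 h at 37 C/5% CO2, received compounds in DMSO for 16 h at 37 C. CellTiter-Glo was then added, and luminescence was read after 30 min at room temperature to gauge cytotoxicity.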
The nature of test [3]: qHTS assay for small molecules that induce genotoxicity in human embryonic kidney cells expressing luciferase-tagged ATAD5 - cell viability (AID 651634; calls by dose curve; note: nearly all actives have a fitted effect of over 25% in size). In outline:
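HEK293T cells expressing luciferase-tagged ATAD5 were exposed to compound or DMSO for 15.5 hr at 37C, 5% CO2. Viability was then read as live-cell protease activity by CellTiter-Fluor fluorescence after 30 min at 37C.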

The nature of test [4]: qHTS assay for small molecule disruptors of the mitochondrial membrane potential - cell viability (AID 720634; calls by dose curve;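 note: human HepG2 liver cancer cells; series mostly up to about 83 µM; nearly all actives have a fitted effect of over 20% in size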). In outline: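 HepG2 cells seeded overnight at 37 C, then exposed to compound or DMSO for 1 hr at 37 C, 5% CO2. m-MPI dye added, then CellTiter-Glo for 30 min at room temperature; viability read as ATP luminescence.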
Test [5] can be described thus: qHTS assay for small molecule disruptors of the mitochondrial membrane potential (AID 720635). Note: potency is the fitted concentration of half-maximal effect. In outline:
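HepG2 cells (2,000/well) attached overnight at 37C, then took compound for 1 hr at 37C, 5% CO2. Mito-MPS dye was added for 30 min; fluorescence was read at 490/535 nm (monomers) and 540/590 nm (aggregates).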

Test [6] is described as follows: qHTS assay to test for compound auto fluorescence at 590 nm (red) in HepG2 cells (AID 720674). In outline: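 Rose Bengal sodium served as the red fluorophore standard. HepG2 monolayers (overnight attachment, MEM with 10% FBS) were exposed to test compounds for 1 hr at 37 C and read at Ex 540/Em 590 nm.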
Test [7] is described as follows: qHTS assay to test for compound auto fluorescence at 535 nm (green) in HepG2 cells (AID 720675).
A short description of test [8]: qHTS assay to test for compound auto fluorescence at 460 nm (blue) in HEK293 cells (AID 720678). In outline: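 Auto fluorescence in the blue band was quantified as triamterene equivalency. HEK293 cells were seeded at 2,000/well, dosed after a 4-5 hr attachment, and kept overnight at 37C before the 405/460 nm reading.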
Test [9] can be described thus: qHTS assay to test for compound auto fluorescence at 590 nm (red) in HEK293 cells (AID 720679). In outline:
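Autofluorescence equivalency to Rose Bengal sodium, 540/590nm, in HEK293 cells exposed overnight to 23 nL compound per well.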

Test [10] can be described thus: qHTS assay to test for compound auto fluorescence at 535 nm (green) in HEK293 cells (AID 720680).
Test [11] is described as follows: qHTS assay to test for compound auto fluorescence at 460 nm (blue) in HEK293 cell free culture (AID 720681). In outline:
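Test compounds were pinned into cell-free culture medium (DMEM with 10% FBS) and fluorescence was read directly at Ex/Em 405/460 nm. Signals were expressed as fluorescence equivalents of triamterene, with DMSO vehicle as control.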

The nature of test [12]: qHTS assay to test for compound auto fluorescence at 535 nm (green) in HEK293 cell free culture (AID 720682). In outline: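 Compounds were pin-transferred into cell-free DMEM with 10% FBS, and green fluorescence was read at excitation 485 nm and emission 535 nm. Intensities were expressed as fluorescein-equivalent values.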
Test [13] can be described thus: qHTS assay to test for compound auto fluorescence at 590 nm (red) in HEK293 cell free culture (AID 720683). In outline: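 Tox21 10K library compounds were pinned into cell-free DMEM with 10% FBS and fluorescence was read at excitation 540 nm. Activity is expressed as Rose Bengal sodium equivalency.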
Test [14] can be described thus: qHTS assay to test for compound auto fluorescence at 590 nm (red) in HepG2 cell free culture (AID 720684). In outline:
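Measured in medium alone (MEM containing 10% FBS) following pintool addition of compound; emission at 590 nm with 540 nm excitation, referenced to Rose Bengal sodium.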

Test [15] can be described thus: qHTS assay to test for compound auto fluorescence at 460 nm (blue) in HepG2 cell free culture (AID 720685). In outline: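 Compound (23 nL) or DMSO pinned into cell-free MEM with 10% FBS; blue fluorescence read at 405/460 nm excitation/emission, expressed as auto-fluorescence equivalency to triamterene.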
Test [16] is described as follows: qHTS assay to test for compound auto fluorescence at 535 nm (green) in HepG2 cell free culture (AID 720686).
The nature of test [17]: qHTS assay to test for compound auto fluorescence at 460 nm (blue) in HepG2 cells (AID 720687). In outline: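 Cells (2,000/well in MEM with 10% FBS) attached overnight at 37 C, then were exposed to compound or DMSO for 1 hr at 37 C, 5% CO2. Fluorescence read at Ex/Em 405/460 nm, expressed as triamterene-equivalent signal.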
In test [18] the target is Glucocorticoid receptor (Homo sapiens) (UniProt P04150). Description: qHTS assay to identify small molecule agonists of the glucocorticoid receptor (GR) signaling pathway (AID 720691; active = well fitted activation curve with a large enough effect in the signal ratio in the repeat runs, not every such curve was filed as active; the % refers to the signal ratio; note: potency is the fitted concentration of half-maximal effect). In outline: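 GR-bla HeLa cells (beta-lactamase reporter under glucocorticoid response element) were plated 4 h at 37 C/5% CO2, given compounds in DMSO, and incubated 18 h at 37 C. LiveBLAzer B/G FRET substrate was added for 2 h at room temperature, then fluorescence intensity read.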
Chain of Glucocorticoid receptor (Homo sapiens) (P04150 whole entry, looked up): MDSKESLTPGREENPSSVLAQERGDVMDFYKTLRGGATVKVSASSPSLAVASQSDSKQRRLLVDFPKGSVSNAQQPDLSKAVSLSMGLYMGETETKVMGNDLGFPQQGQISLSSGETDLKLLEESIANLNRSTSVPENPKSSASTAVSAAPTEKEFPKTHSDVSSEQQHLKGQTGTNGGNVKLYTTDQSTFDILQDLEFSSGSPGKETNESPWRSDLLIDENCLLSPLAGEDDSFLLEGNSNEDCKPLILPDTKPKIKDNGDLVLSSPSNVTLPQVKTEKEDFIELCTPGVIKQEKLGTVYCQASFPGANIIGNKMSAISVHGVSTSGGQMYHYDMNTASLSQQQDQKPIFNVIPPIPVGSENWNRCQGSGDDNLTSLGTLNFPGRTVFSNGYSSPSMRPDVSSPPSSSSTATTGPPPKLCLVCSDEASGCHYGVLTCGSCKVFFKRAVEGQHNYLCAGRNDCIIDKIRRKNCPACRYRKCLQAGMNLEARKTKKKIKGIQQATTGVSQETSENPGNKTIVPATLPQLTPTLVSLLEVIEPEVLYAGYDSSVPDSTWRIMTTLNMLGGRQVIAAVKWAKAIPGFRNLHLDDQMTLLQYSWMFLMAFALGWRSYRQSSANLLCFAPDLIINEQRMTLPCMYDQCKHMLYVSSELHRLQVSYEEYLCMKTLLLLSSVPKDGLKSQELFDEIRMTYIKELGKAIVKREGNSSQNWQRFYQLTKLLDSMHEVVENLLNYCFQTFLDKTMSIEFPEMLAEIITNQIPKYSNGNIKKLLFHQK

The target is the same in test [19]. Description: qHTS assay to identify small molecule antagonists of the glucocorticoid receptor (GR) signaling pathway (AID 720692; active = well fitted inhibition curve with a large enough effect in the signal ratio in the repeat runs, not every such curve was filed as active; the % refers to the signal ratio). In outline: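 GR-bla HeLa cells (beta-lactamase reporter under glucocorticoid response element) were pre-plated 4 h at 37 C, treated with compounds plus 5 nM dexamethasone (final) for 18 h, then read by LiveBLAzer B/G FRET fluorescence after 2 h.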

Test [20] can be described thus: qHTS assay for small molecule agonists of the p53 signaling pathway (AID 651631; calls by dose curve; note: nearly all actives have a fitted effect of over 15% in size). In outline:
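Readout was fluorescence from the LiveBLAzer FRET substrate, applied for 2 h at room temperature after 16 h compound exposure at 37 °C. Cells were the p53RE-bla HCT-116 line, with beta-lactamase driven by p53 response elements.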
% is set by controls: 0 for no effect and ±100 for the full control effect.

Consider `C=CCCCCCCCCOC(C)=O`, for which the Potency result in [1], in test [5] and in [18] was “inactive” throughout. Further, the outcome in test [2], in test [3], in test [4], in [6], in test [7] and in test [8] was inactive. Besides, the compound was classed as inactive in test [9], in test [10], in test [11], in [12], in [13] and in test [14]. For the same compound, the compound was called inactive in [15], in [16] and in test [17].

In the case of `CC(C)(O)c1ccc(C(C)(C)O)cc1`, the Potency result in [1], in test [5] and in test [18] was “inactive” throughout. Also, the compound was classed as inactive in test [2], in test [3], in test [4], in test [6], in test [7] and in test [8]. Moreover, the call in [9], in [10], in test [11], in test [12], in [13] and in [14] was inactive. In addition, the outcome in test [15], in test [16] and in test [17] was inactive.

Consider `CCCCCC(CC)OC(=O)CCCOc1ccc(Cl)cc1Cl` (centres undefined), for which the Potency entry in [1], in test [5] and in [18] was “inactive” in each case. Further, the compound was classed as inactive in test [2], in test [3], in test [4], in test [6], in test [7] and in [8]. For the same compound, the compound was called inactive in test [9], in test [10], in test [11], in test [12], in [13] and in test [14]. The outcome in [15], in test [16], in [17] and in test [19] was inactive.

Consider `c1cc2ccc3ccc4ccc5cccc6c(c1)c2c3c4c56`, for which the activation in [1] was 2.87% [at 3.63 µM]. For the same compound, the results for the activity change, negative = cytotoxicity in test [2] and in test [4] were 10.5% [at 3.63 µM] and 7.58% [at 3.63 µM], respectively. The activity, negative = cytotoxicity in [3] is 31.3% [at 3.63 µM]. Besides, the ratio activity, negative = MMP loss in [5] was 16.7% [at 3.63 µM]. In [6], the fluorescence, relative to Rose Bengal was 0.113% [at 3.72 µM]. For the same compound, the fluorescence, % of fluorescein control is 0.0742% [at 3.72 µM] in test [7] and -0.0141% [at 3.72 µM] in test [16]. For the same compound, the fluorescence, % of triamterene in [8] is 1.23% [at 3.72 µM]. The fluorescence, % of fluorescent control in [9] was 0.132% [at 3.72 µM]; in [11], 1.22% [at 3.72 µM]; in test [13], -0.0354% [at 3.72 µM]; in [15] it was 1.51% [at 3.72 µM]; in test [17], 2.24% [at 3.72 µM]. In test [10], the fluorescence, % of fluorescein is -0.0268% [at 3.72 µM]. For the same compound, the activity change in test [12] was 0.0204% [at 3.72 µM]. In test [14], the fluorescence, % of Rose Bengal is 0.202% [at 3.72 µM]. The Potency in test [18] is 1.95 µM (active). The activity change, negative = inhibition in test [19] was 4.22% [at 3.15 µM].

Consider `CC(=O)c1ccc2ccc3ccccc3c2c1`, for which the Potency entry in [1] was “inactive”. The compound was classed as inactive in [2], in [3], in test [4], in [6], in [7] and in test [8]. For the same compound, the result in test [9], in test [10], in test [11], in [12], in test [13] and in [14] was inactive. Further, the compound was classed as inactive in test [15], in test [16] and in [17]. Also, in test [5], the Potency was 30.5 µM (active).

Consider `COC(=O)N/N=C/c1c[n+]([O-])c2ccccc2[n+]1[O-]`, for which the Potency entry in test [1] and in [5] was “inactive” throughout. Besides, the call in [2], in test [3], in test [4], in test [6], in [7] and in [8] was inactive. Also, the compound was called inactive in test [9], in test [10], in [11], in [12], in [13] and in test [14]. Further, the call in test [16] and in test [17] was inactive.

Regarding `CCNC(=O)C(C)OC(=O)Nc1ccccc1` (centres undefined), the Potency entry in test [20], in test [1] and in [18] was “inactive” each time. The compound was called inactive in test [3], in test [4], in test [6], in test [7], in test [8] and in test [9]. The result in [10], in [11], in test [12], in test [13], in [14] and in [15] was inactive. The outcome in test [17] and in test [19] was inactive.
